Reference: PubChem BioAssay (NCATS)
Where “and” joins values, the source holds several entries; their conditions need not be identical. Equal values may be shown once. Results filed as inconclusive are left out. Where a call stands in place of a potency, no number is given. Calls of active or inactive are those of the source. Unless noted, the call rests on the fitted dose curve; in most records, active means well fitted curve in the direction sought with a large enough effect; inconclusive means small, poorly fitted or top-dose-only effect, or another doubt; inactive means no such curve, though single readings can be large; an effect the other way counts as inactive or inconclusive.

Key:
[1] = Cell Viability - N2a (AID 540); conditions: N2a mouse neuroblastoma cell viability; activity change, negative = cytotoxicity: at 92.2 µM (top of the series); further: nearly all actives have a fitted effect of over 45% in size
Procedure, shortened: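 CellTiter-Glo ATP luminescence, read 20 min after reagent at room temperature, reported viability following 40 h compound treatment at 37 °C. N2a mouse neuroblastoma cells seeded 1500/well; Hill equation gave AC50.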

[2] = Cell Viability - H-4-II-E (AID 543);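 further: cells exposed to compound for 40 hours; nearly all actives have a fitted effect of over 35% in size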
Procedure, shortened: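 CellTiter-Glo luminescence (intracellular ATP) measured after 40 h compound exposure at 37 °C in H-4-II-E rat hepatoma cells seeded at 1500/well. Values are AC50s fitted with the standard Hill equation.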

[3] = Cell Viability - Mesenchymal (AID 546);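 further: cells exposed to compound for 40 hours before reading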
Procedure, shortened: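 CellTiter-Glo luminescence (intracellular ATP, 20 min room temperature) after 40 hr compound exposure at 37 °C of 1000 glomerulus-derived human kidney mesenchymal cells/well; AC50 values obtained by fitting qHTS concentration-response data to the Hill equation.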

[4] = Cellular Toxicity (caspase-3) Renal Proximal Tubule (AID 667);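 further: cells exposed to compound for 16 hours at 37 °C before detection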
Procedure, shortened: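 AC50 derived by standard Hill fit of concentration-response data, normalized between DMSO basal and 10 uM staurosporine as 100% stimulation. Cells: primary rat kidney proximal tubule, 16 h treatment at 37 °C.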

[5] = MultiTox-Fluor Cytotoxicity Assay - LYMP1-002 - Dead Cells (AID 960); further: nearly all actives have a fitted effect of over 60% in size
Procedure, shortened: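 Dead-cell fluorescence (Ex/Em 485/520) after 16 h compound exposure at 37 C of LYMP1-002 lymphoblastoid cells in complete medium; AC50 by Hill equation, with data scaled between DMSO and 15 uM tetraoctylammonium bromide.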

[6] = MultiTox-Fluor Cytotoxicity Assay - LYMP1-003 - Live Cells (AID 962);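 further: cells exposed to compound for 16 hours at 37 °C; cytotoxic hits lower the live-cell protease signal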
Procedure, shortened: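 Live-cell protease activity (GF-AFC substrate, 405/510 nm, 60 min at room temperature) after 16 h, 37 C compound exposure of human lymphoblastoid LYMP1-003 cells; concentration-response fitted to the Hill equation for AC50.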

[7] = Cell Viability - LYMP2-004 (AID 966); further: nearly all actives have a fitted effect of over 65% in size
Procedure, shortened: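 AC50 values come from Hill modelling of concentration-dependent loss of intracellular ATP, measured by CellTiter-Glo luminescence. Human LYMP2-004 lymphoblastoid cells (2500/well) were exposed to compound for 24 h at 37 C.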

[8] = Cell Viability - LYMP2-007 (AID 979);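 further: cells exposed to compound for 24 h before reading; nearly all actives have a fitted effect of over 60% in size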
Procedure, shortened: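 AC50 values come from Hill-equation fits of luminescent intracellular ATP (CellTiter-Glo, 30 min, room temperature) following 24 h compound exposure at 37 C. Cells: LYMP2-007 lymphoblastoid line, 2500 per well, in complete culture medium.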

[9] = Cell Viability - LYMP2-012 (AID 982);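 further: cellular ATP by luciferase luminescence where a drop means cytotoxicity; cells exposed to compound for one day before reading; nearly all actives have a fitted effect of over 55% in size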
[10] = Cell Viability - LYMP2-016 (AID 984); further: nearly all actives have a fitted effect of over 55% in size
Procedure, shortened: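 Cells were seeded at 2500 per well and rested 5 hr before a 24 hr compound exposure at 37 C. Viability was then gauged as cellular ATP by luciferase luminescence, with AC50 values fitted to the Hill equation.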

[11] = biological target: Peroxisome proliferator-activated receptor gamma (Homo sapiens) (UniProt P37231); test: qHTS assay for small molecule agonists of peroxisome proliferator-activated receptor gamma signaling (AID 588536; active means well fitted curve in the direction sought with a large enough effect in the signal ratio, with a control signal flat, not every such curve was filed as active; the % refers to the signal ratio)
Chain of Peroxisome proliferator-activated receptor gamma (Homo sapiens) (P37231 whole entry, looked up): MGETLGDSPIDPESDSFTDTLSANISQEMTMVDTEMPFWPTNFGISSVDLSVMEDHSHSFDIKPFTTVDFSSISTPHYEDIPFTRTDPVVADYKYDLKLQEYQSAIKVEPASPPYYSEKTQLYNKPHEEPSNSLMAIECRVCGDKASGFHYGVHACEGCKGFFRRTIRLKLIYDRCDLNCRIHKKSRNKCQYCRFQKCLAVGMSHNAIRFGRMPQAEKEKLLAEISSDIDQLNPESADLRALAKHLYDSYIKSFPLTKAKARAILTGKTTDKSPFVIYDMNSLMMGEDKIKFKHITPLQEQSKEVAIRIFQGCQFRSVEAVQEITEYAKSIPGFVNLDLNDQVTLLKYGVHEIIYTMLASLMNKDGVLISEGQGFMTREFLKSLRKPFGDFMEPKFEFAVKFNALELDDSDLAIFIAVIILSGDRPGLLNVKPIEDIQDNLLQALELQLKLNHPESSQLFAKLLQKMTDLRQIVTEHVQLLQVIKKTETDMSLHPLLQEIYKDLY
Procedure, shortened: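 Beta-lactamase reporter read-out: CCF4 fluorescence (ex 405, em 460/530 nm) after 2 h at RT. HEK293 GeneBLAzer cells were treated for 16 h at 37 C. Hill fits gave EC50 and efficacy versus 2 uM rosiglitazone (100%) and DMSO (0%).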

[12] = qHTS assay for small molecule agonists of retinoid X receptor alpha signaling (AID 588544); conditions: HEK293T RXRa-UAS-bla, beta-lactamase reporter, 18 h; 530 nm emission
[13] = qHTS assay for small molecule antagonists of retinoid X receptor alpha signaling (AID 588546; active means well fitted inhibition curve with a large enough effect in the signal ratio, with a control signal flat, not every such curve was filed as active; the % refers to the signal ratio;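 further: cells stimulated with 9-cis-retinoic acid as agonist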); conditions: HEK293T RXRa-UAS-bla, beta-lactamase ratio, antagonist mode; measured here: W530 green channel, cytotoxicity proxy
Procedure, shortened: (§1)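 Beta-lactamase reporter inhibition, read as CCF4 fluorescence ratio (ex 405, em 460/530 nm) after 2 h at RT. HEK293T UAS-bla cells, 2500/well, were stimulated with 9-cis-RA at 500 or 100 nM final alongside test compound for 18 h at 37 C.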

[14] = biological target: Retinoic acid receptor RXR-alpha (Homo sapiens) (UniProt P19793); test: as above; conditions: HEK293T RXRa-UAS-bla, beta-lactamase ratio, antagonist mode
Chain of Retinoic acid receptor RXR-alpha (Homo sapiens) (P19793 whole entry, looked up): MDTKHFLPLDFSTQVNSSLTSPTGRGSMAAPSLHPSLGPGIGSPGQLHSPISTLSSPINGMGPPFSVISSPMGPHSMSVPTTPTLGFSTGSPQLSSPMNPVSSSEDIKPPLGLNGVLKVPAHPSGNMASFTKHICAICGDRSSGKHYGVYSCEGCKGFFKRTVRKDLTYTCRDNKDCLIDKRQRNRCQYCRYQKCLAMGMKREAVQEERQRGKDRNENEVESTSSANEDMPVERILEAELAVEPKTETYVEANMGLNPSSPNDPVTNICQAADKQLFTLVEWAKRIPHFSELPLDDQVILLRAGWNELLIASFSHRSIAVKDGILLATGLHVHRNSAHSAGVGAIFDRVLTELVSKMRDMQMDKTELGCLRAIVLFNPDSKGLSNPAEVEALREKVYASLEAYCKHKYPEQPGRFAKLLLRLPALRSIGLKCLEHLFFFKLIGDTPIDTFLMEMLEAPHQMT
Procedure, shortened: as §1

[15] = biological target: Tumor necrosis factor (Homo sapiens) (UniProt P01375); test: qHTS assay to identify small molecules that stimulate Tumor Necrosis Factor-alpha (TNF-alpha) secretion (AID 651757; active means well fitted curve in the direction sought with a large enough effect in the signal ratio; the % refers to the signal ratio)
Chain of Tumor necrosis factor (Homo sapiens) (P01375 whole entry, looked up): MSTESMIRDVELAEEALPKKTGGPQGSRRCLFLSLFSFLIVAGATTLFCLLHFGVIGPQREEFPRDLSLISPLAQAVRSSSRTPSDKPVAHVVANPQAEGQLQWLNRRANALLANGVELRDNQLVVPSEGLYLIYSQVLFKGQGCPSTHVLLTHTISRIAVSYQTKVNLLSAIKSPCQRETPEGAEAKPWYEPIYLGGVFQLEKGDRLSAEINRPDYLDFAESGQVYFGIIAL
Procedure, shortened: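 Secreted TNF-alpha quantified by TR-FRET sandwich of two labeled anti-TNF-alpha antibodies, incubated 3 hr at room temperature. Preceded by 17 hr, 37 C compound treatment of THP-1 cells at 3000 cells/well.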

[16] = qHTS assay for small molecule agonists of the antioxidant response element (ARE) signaling pathway measured by Nrf2-dependant transcriptional activity (AID 720636; active means well fitted curve in the direction sought with a large enough effect in the repeat runs; an effect the other way counts as inactive or inconclusive;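 further: HepG2 cells with an ARE-driven luciferase reporter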)
Procedure, shortened: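 Attachment 6 hr at 37 C, then compound versus DMSO vehicle for 16 hr in ARE-luc HepG2 cells (1% dialyzed FBS); luminescence recorded 30 min after ONE-Glo addition at room temperature.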

[17] = qHTS assay for small molecule antagonists of the retinoid-related orphan receptor gamma (ROR-gamma) signaling pathway - cell viability counter screen (AID 720652; active means well fitted curve in the direction sought with a large enough effect in the repeat runs; an effect the other way counts as inactive or inconclusive;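 further: CHO reporter cells with doxycycline-induced ROR-gamma expression; compound exposure lasted 16 hr before ATP read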)
Procedure, shortened: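 Cytotoxicity counter screen: intracellular ATP (CellTiter-Glo luminescence) measured in the doxycycline-induced CHO RORE-luciferase reporter line after 16 hr compound exposure at 37 C, 5% CO2.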

[18] = biological target: Cytochrome P450 3A4 (Homo sapiens) (UniProt P08684); test: qHTS Assay for Inhibitors and Substrates of Cytochrome P450 3A4 (AID 884); further: nearly all actives have a fitted effect of over 50% in size
Chain of Cytochrome P450 3A4 (Homo sapiens) (P08684 whole entry, looked up): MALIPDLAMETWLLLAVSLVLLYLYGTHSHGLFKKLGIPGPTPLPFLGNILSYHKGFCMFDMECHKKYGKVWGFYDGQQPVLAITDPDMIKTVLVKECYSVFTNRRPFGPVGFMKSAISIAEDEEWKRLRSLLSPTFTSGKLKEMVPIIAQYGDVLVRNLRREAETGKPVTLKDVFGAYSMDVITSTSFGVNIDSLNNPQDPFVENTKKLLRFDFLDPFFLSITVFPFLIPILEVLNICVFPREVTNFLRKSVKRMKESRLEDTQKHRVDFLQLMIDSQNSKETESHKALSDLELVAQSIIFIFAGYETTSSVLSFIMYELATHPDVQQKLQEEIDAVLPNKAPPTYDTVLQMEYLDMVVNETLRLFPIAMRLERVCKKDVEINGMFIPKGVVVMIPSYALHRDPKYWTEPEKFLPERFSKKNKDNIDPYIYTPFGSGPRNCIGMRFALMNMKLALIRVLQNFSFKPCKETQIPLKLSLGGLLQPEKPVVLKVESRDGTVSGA
Procedure, shortened: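 Luminescent readout of luciferin produced by CYP3A4 (20 nM) dealkylation of Luciferin-PPXE, 25 uM (its KM). NADPH-driven reaction ran 60 min at RT after 10 min compound preincubation; data scaled to 57 uM ketoconazole as 100% inhibition.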

[19] = biological target: Nuclear receptor ROR-gamma (Homo sapiens) (UniProt P51449); test: qHTS assay for small molecule antagonists of the retinoid-related orphan receptor gamma (ROR-gamma) signaling pathway (AID 651802);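 further: CHO cells with doxycycline-induced ROR-gamma expression; luciferase reporter luminescence driven by ROR response element; nearly all actives have a fitted effect of over 60% in size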
Chain of Nuclear receptor ROR-gamma (Homo sapiens) (P51449 whole entry, looked up): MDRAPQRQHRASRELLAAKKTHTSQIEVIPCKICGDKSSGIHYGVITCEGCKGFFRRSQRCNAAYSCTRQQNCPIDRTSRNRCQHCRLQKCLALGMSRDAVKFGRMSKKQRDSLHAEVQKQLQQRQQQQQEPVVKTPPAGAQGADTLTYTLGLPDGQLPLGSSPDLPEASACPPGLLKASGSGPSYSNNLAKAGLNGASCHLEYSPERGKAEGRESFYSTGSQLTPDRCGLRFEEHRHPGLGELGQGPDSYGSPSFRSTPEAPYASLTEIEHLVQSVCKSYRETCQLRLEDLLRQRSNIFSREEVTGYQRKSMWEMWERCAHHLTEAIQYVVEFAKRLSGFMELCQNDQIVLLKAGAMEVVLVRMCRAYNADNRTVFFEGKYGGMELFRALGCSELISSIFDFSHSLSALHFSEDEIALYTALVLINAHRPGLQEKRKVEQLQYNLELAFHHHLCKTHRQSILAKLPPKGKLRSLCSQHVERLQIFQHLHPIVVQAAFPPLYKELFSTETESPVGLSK
Procedure, shortened: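 Luminescence (One-Glo, 30 min RT) measured 16 h after compound addition and doxycycline induction at 37C. Reporter: RORE-luciferase under TET-inducible ROR-gamma in CHO cells.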

[20] = biological target: Nuclear receptor subfamily 1 group I member 2 (Rattus norvegicus) (UniProt Q9R1A7); test: qHTS assay for small molecule activators of the rat pregnane X receptor (rPXR) signaling pathway (AID 651751; call rule not given here); conditions: rPXR reporter cells, luciferase (One-Glo), 24 h
Chain of Nuclear receptor subfamily 1 group I member 2 (Rattus norvegicus) (Q9R1A7 whole entry, looked up): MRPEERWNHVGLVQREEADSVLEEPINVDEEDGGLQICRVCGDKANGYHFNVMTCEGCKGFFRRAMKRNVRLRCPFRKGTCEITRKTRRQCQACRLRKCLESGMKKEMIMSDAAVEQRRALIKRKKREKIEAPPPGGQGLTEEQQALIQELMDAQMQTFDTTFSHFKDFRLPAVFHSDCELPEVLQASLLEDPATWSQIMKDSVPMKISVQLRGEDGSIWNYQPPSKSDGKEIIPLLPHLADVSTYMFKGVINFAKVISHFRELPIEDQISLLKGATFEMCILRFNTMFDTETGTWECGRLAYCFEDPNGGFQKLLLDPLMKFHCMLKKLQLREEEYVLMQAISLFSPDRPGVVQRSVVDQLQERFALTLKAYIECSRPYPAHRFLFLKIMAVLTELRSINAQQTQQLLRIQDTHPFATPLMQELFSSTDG

Row | Compound | Potency [1] | Potency [2] | Potency [3] | outcome [4] | Potency [5] | outcome [6] | Potency [7] | Potency [8] | Potency [9] | Potency [10] | outcome [11] | max response [12] | max response [13] | max response [14] | outcome [15] | Potency [16] | Potency [17] | Potency [18] | Potency [19] | max response [20]
1 | Cc1ccc(N)cc1Cl | inactive | inactive | inactive | inactive | inactive | inactive | inactive | inactive | inactive | inactive | inactive | -18.1% | -6.83% | -11.5% (inactive) | inactive | inactive | inactive |  |  | 
2 | O=C(Cl)c1ccccc1F | inactive | inactive | inactive |  | inactive | inactive | inactive | inactive | inactive | inactive | inactive | 6.73% | -4.19% | 13.4% (inactive) | inactive | inactive | inactive | inactive | inactive | 4.78% (inactive)
3 | O=NN1CCCCC1 | inactive | inactive | inactive | inactive | inactive | inactive | inactive | inactive | inactive | inactive | inactive | 5.16% | -1.5% | 14.4% (inactive) | inactive | inactive | inactive | inactive | inactive | -1.74% (inactive)
4 | CC(C)(COCC1CO1)COCC1CO1 (centres undefined) | inactive | inactive | inactive | inactive | inactive |  | inactive | inactive | inactive | inactive | inactive |  | 21.1% | 6.95% (inactive) | inactive | inactive | inactive | inactive | inactive | 1.93% (inactive)
5 | C=CCO | inactive | inactive |  | inactive |  | inactive | inactive |  | inactive | inactive |  | -10.3% | 1.87% | 7.67% (inactive) | inactive | inactive | inactive | inactive |  | -2.14% (inactive)
6 | CCC(Cl)[N+](=O)[O-] (centres undefined) | inactive | inactive | inactive | inactive | inactive | inactive | inactive | inactive | inactive | inactive | inactive | -8.6% | -9.88% | -10.3% (inactive) | inactive | inactive | inactive | inactive | inactive | -0.428% (inactive)
7 | Clc1cccc(Cl)c1 | inactive | inactive | inactive | inactive | inactive | inactive | inactive | inactive | inactive | inactive | inactive | 5.35% | -14.2% | 24.2% (inactive) | inactive | inactive |  | inactive | inactive | 1.78% (inactive)
8 | Clc1ccccc1 | inactive | inactive | inactive | inactive | inactive |  | inactive | inactive | inactive | inactive | inactive | -8.37% | -7.38% | -2.2% (inactive) | inactive | inactive | inactive | inactive | inactive | -2.96% (inactive)
9 | ClCC(Cl)CCl | inactive | inactive | inactive | inactive | inactive | inactive | inactive | inactive | inactive | inactive |  | -14.4% and -17.5% | 0.286% and -10.8% | 11.2% (inactive) and -5.45% (inactive) | inactive | inactive | inactive | inactive | inactive | 8.27% (inactive) and 1.68% (inactive)
10 | C=CCCl | inactive | inactive | inactive | inactive | inactive | inactive | inactive | inactive | inactive | inactive | inactive | -13.3% |  |  | inactive | inactive | inactive | inactive | inactive | 0.623% (inactive)
